# Reference: PubChem BioAssay AID1159602 (The Scripps Research Institute Molecular Screening Center, 2016)
# The whole screen tested about 22,000 compounds, of which about 220 (1%) were called active. The list comes from a sample in which actives are over-represented; it also holds similar structures and randomly drawn compounds. Unmarked numbers belong to inactive results. Cut-off read from the data, not from the text of the source: active = inhibition above about 35%; inactive = the rest.
# Molecular target: Mitogen-activated protein kinase kinase kinase 5 (Homo sapiens) (UniProt Q99683)
# Sequence (Q99683 whole entry, looked up): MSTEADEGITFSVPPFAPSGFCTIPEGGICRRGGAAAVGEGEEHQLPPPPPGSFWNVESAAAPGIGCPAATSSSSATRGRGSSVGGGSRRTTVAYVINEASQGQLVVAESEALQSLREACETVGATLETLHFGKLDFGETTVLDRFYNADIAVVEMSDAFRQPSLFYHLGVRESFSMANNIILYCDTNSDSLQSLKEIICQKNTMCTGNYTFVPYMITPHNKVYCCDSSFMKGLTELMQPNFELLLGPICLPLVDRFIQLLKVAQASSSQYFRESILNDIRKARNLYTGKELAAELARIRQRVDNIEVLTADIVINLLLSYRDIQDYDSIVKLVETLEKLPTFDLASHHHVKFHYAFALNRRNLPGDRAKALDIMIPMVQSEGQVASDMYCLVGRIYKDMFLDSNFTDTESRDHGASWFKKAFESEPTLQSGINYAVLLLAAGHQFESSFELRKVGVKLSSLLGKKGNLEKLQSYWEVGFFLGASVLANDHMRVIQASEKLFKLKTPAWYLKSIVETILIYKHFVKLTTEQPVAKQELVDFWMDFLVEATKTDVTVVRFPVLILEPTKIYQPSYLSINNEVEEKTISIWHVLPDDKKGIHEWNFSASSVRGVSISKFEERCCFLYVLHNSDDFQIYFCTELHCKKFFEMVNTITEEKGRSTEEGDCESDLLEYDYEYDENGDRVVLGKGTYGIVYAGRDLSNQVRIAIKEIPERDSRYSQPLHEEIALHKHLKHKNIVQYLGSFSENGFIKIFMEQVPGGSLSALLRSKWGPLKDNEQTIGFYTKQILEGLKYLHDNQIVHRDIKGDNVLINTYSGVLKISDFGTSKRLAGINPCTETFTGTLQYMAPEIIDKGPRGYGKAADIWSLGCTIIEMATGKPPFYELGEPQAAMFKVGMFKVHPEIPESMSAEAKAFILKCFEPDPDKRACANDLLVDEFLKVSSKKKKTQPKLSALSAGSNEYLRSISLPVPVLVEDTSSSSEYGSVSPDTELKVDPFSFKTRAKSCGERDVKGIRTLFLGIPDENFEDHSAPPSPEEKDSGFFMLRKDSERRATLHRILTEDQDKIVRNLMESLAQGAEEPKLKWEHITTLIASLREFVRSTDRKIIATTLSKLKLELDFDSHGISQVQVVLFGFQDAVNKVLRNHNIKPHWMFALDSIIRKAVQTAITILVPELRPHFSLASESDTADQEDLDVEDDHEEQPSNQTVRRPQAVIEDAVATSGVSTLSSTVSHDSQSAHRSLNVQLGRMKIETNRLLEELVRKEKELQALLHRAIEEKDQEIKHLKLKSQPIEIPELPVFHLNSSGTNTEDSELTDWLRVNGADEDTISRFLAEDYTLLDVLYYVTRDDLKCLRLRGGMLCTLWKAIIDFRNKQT
# Experiment: ASK1 kinase inhibitors, primary screen, biochemical, AlphaScreen (AID 1159602);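 note: 0% = median of compound wells and 100% = no enzyme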
# Details: AlphaScreen MKK6 phosphorylation by ASK1, luminescence; at 7.44 µM; stronger effect = higher value
row,Structure (SMILES),inhibition
1,CCN(CC)c1nc(NCCc2ccc(O)cc2)nc(Nc2cc(OC)c(OC)c(OC)c2)n1,4.75%
2,COc1ccc(CCNc2ncnc3c2nc(Nc2cccc(N(C)C)c2)n3C(C)C)cc1,27.5%
3,O=C(Nc1ccc2[nH]ncc2c1)C1CCN(C(=O)[C@H](O)c2cccc(Cl)c2)C1 (some centres not stated),-11.7%
4,O=C(NCC(O)c1ccc(Br)cc1)c1cn(-c2cccc3c(=O)[nH]ccc23)nn1 (configuration not stated),13.4%
5,Cc1ccccc1-c1cscc1Nc1cnn(-c2cccc(C(=O)Nc3ccc(N4CCOCC4)cc3)c2)c1,37.8% (active)
6,c1ccc(CN2CCC(Nc3nc(-c4csc5ccccc45)nc4c3ncn4C3CCCCC3)CC2)cc1,-20.4%
7,COc1ccc(CCNc2cc(NCc3cccnc3)nc(N)n2)cc1,-6.16%
8,COc1ccc(CCNC(=O)c2ccnc(-c3ccc(C(=O)NC4CC4)cc3)c2)cc1,-2.59%
9,Cc1noc(C)c1-c1cc(C(=O)NCc2cccc(C(F)(F)F)c2)ccn1,1.72%
10,Cc1cccc(CC(=O)Nc2cnn(-c3cccc(C(=O)Nc4ccc(N5CCOCC5)cc4)c3)c2)c1,16.2%
11,CC(C)(C)OC(=O)N1CCC(CC(=O)Nc2ccnn2-c2cccc(C(=O)Nc3ccc(N4CCOCC4)cc3)c2)CC1,7.81%
12,Cc1noc(C)c1-c1nc(NC2CC2)c2ncn(-c3ccsc3)c2n1,-7.13%
13,CCCN1CCN(c2c(Cl)cccc2NC(=O)Nc2ccc(Br)cc2)CC1,-17.3%
14,NS(=O)(=O)c1ccc(Nc2nccc(-c3cccc(Cl)c3)n2)cc1,-4.08%
15,c1ccc(OCCNc2cc(NCc3ccc4c(c3)OCO4)ncn2)cc1,11.6%
16,c1ccc(CCCNc2nccc(Nc3ccncn3)n2)cc1,12.3%
17,O=C(NCc1ccccc1)c1cnc(NCc2ccc3c(c2)OCO3)s1,-19.1%
18,O=C(NC1CC1)c1ccc(-c2nc(NC3CCN(Cc4ccccc4)CC3)c3ncn(C4CCCCC4)c3n2)cc1,9.66%
19,COc1nc(Nc2ccccc2)nc(-c2csc3ccccc23)n1,-2.87%
20,CN(C)c1cccc(Nc2ncc(C(=O)Nc3ccc4c(c3)OCO4)s2)c1,24.2%
21,COc1ccc(-c2cnc3ccc4ccccc4c3c2)cc1,-3.77%
22,CNC(=O)c1cc(F)ccc1Nc1cc(Nc2ccc3c(c2)CCC(=O)N3)ncc1C(F)(F)F,2.41%
